Compound activity as filed in PubChem BioAssay.
CSC inhib: blocks cancer stem cells; cancer stem cell-like cells viability, luminescence; inhibition, % at 7.5 µM; actives 1.1% (n = 300,000); AID 2717; in the data active = inhibition above about 75%; tested in HMLE shEcad cells
Jurkat NFkB inh: inhibitors of the PMA/ionomycin-induced NF-kB reporter in Jurkat cells; PMA/ionomycin-induced NF-kB luciferase reporter, luminescence; inhibition, % at 4 µM; actives 0.53% (n = 330,000); AID 435003; in the data active = inhibition above about 50%
Mdm2 MdmX PPI: inhibitors of human Mdm2/MdmX interaction. actives 3% (n = 330,000). O15151+Q00987. inhibition, % at 8 µM. AID 485346. SaOS-2 split-luciferase Mdm2/MdmX complementation, luminescence;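 active = inhibition of at least 50% at 8 µM in the primary screen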
Target sequence (O15151 whole entry, looked up): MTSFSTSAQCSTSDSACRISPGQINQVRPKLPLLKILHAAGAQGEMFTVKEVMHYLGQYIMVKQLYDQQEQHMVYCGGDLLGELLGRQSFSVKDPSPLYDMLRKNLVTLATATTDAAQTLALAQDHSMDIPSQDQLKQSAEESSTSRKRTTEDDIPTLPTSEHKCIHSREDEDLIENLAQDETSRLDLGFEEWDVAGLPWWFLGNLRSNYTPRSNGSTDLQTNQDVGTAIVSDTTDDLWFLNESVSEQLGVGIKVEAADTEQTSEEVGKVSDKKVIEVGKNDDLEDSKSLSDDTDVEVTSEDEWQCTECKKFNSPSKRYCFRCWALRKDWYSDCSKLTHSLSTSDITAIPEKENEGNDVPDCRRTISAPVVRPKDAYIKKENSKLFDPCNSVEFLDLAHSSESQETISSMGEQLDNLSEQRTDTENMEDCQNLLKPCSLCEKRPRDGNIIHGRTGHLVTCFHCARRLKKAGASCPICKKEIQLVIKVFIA
Target sequence (Q00987 whole entry, looked up): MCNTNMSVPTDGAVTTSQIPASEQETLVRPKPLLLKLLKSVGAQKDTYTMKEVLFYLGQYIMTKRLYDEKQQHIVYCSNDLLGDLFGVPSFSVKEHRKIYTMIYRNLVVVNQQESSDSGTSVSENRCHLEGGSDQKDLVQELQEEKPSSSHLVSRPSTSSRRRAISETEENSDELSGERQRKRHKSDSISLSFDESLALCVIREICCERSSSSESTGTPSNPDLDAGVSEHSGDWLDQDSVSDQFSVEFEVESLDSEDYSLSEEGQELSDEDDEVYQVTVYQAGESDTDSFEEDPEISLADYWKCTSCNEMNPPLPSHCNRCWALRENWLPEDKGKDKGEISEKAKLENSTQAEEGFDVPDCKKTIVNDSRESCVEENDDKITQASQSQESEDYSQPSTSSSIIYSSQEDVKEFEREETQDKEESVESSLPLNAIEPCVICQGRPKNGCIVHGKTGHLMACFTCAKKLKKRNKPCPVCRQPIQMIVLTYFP
Gli-Sufu antag: blocks Gli-Sufu signaling in a luciferase reporter. Sufu-KO-LIGHT fibroblasts, Gli luciferase reporter luminescence. inhibition, % at 5 µM. actives 0.74% (n = 340,000);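 active = inhibition above about 55%, limit read from the data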;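 also: 0% = DMSO-treated cells and 100% = wells with medium but no cells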
697 NFkB inh: inhibitors of the PMA/ionomycin-induced NF-kB reporter in 697 B cells | 697 B-cell NF-kB luciferase reporter, 16 h | inhibition, % at 4 µM | actives 0.33% (n = 330,000) | AID 435022; in the data active = inhibition above about 35%
Beta cell apopt: blocks beta cell apoptosis; actives 0.8% (n = 300,000); INS-1E cytokine-induced death, ATP luminescence, 48 h; percent of positive-control rescue, neutral wells zero; protection from apoptosis, % (concentration not given with the values);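 active = Every replicate reaches about 75%, or at least half do and their mean reaches it too, limit read from the data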;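 also: 0% = cytokine-treated negative control wells and 100% = positive control rescue; higher means more ATP so stronger rescue from cytokine killing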
Mdm2 MdmX conf: human Mdm2/MdmX binding inhibition, confirmed | shares compounds with Mdm2 MdmX PPI | luminescent assay | inhibition, % at 8 µM | actives 55% (n = 10,000); in the data active = inhibition above about 40%
Full FLuc ctr: counter-screen for Mdm2/MdmX inhibitors: full-length luciferase | shares compounds with Mdm2 MdmX PPI | SaOS-2 full-length luciferase counterscreen, luminescence | inhibition, % at 8 µM | actives 77% (n = 6,200) | AID 504607;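 active = mean inhibition at 8 µM reaching about 37%, which flags the compound as non-specific, limit read from the data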;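 also: p53-null SaOS-2 cells with luciferase driven by a doxycycline-inducible promoter; compound on cells about two nights before reading with doxycycline added after day one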
Numbers without * were called inactive. Only some compounds are listed: those with a hit (about 4.5% of all), similar ones and a draw of the others.

`C=CCN1C(=O)C(CC(=O)Nc2ccc(OCCC)cc2)N(CCCN2CCN(Cc3ccccc3)CC2)C1=S` (stereo not drawn) gave CSC inhib 25, Jurkat NFkB inh 0, Mdm2 MdmX PPI 80*, Gli-Sufu antag 7, 697 NFkB inh 8, Beta cell apopt 9, Mdm2 MdmX conf 38 and Full FLuc ctr 75*.
O=C(Nc1ccccc1)C1=C[C@H](C2CCCCC2)C[C@H](OCc2ccc(CO)cc2)O1 was read as CSC inhib 42, Jurkat NFkB inh 8, Mdm2 MdmX PPI 37, Gli-Sufu antag 37, 697 NFkB inh 9 and Beta cell apopt 11.
COc1cccc(OC)c1C1=CC(=O)C[C@H](c2ccc3c(c2)OCO3)C1 was read as CSC inhib 41, Jurkat NFkB inh -5, Mdm2 MdmX PPI 11, Gli-Sufu antag 4, 697 NFkB inh -11 and Beta cell apopt -4.
CCOc1cc(/C=C2/NC(=S)NC2=O)ccc1OCc1ccc([N+](=O)[O-])cc1 was read as CSC inhib 32, Jurkat NFkB inh 2, Mdm2 MdmX PPI 60*, Gli-Sufu antag -13, 697 NFkB inh 19, Beta cell apopt 41 and Mdm2 MdmX conf 35.
Screening COc1ccc(N(CC(=O)Nc2ccccc2OC)S(=O)(=O)c2ccc(NC(C)=O)cc2)cc1 returned CSC inhib 63, Jurkat NFkB inh 43, Mdm2 MdmX PPI 53*, Gli-Sufu antag 0, 697 NFkB inh -50, Beta cell apopt 16, Mdm2 MdmX conf 63* and Full FLuc ctr 55*.
CCN(c1ccccc1)S(=O)(=O)c1ccc(Cl)c(NC(=O)CNCc2ccccc2OC)c1 was read as CSC inhib 0, Jurkat NFkB inh -14, Mdm2 MdmX PPI 19, Gli-Sufu antag 3, 697 NFkB inh 14 and Beta cell apopt -3.
`CC(C)C(=O)NC(c1ccco1)c1ccc2cccnc2c1O` (stereo not drawn) gave CSC inhib -7, Jurkat NFkB inh 33, Mdm2 MdmX PPI 82*, Gli-Sufu antag -3, 697 NFkB inh -7, Beta cell apopt 117*, Mdm2 MdmX conf 64* and Full FLuc ctr 24.
For Cc1cc(C)c(NC(=O)c2cccc3c2C(=O)N(C2CCCCC2)C3)c(C)c1 the results were CSC inhib -9, Jurkat NFkB inh 2, Mdm2 MdmX PPI 63*, Gli-Sufu antag 33, 697 NFkB inh 8, Beta cell apopt -9 and Mdm2 MdmX conf -2.
Screening CC(=O)c1cccn1S(=O)(=O)c1ccccc1 returned CSC inhib -16, Jurkat NFkB inh -12, Mdm2 MdmX PPI -3, Gli-Sufu antag 0, 697 NFkB inh -1 and Beta cell apopt -6.
For C=Cc1ncc(OC)c2c1[nH]c1ccccc12 the results were CSC inhib 40, Jurkat NFkB inh 17, Mdm2 MdmX PPI 100*, Gli-Sufu antag 15, 697 NFkB inh 25, Beta cell apopt 50, Mdm2 MdmX conf 59* and Full FLuc ctr 22.
CSCCC(NC(=O)c1ccco1)c1nc2ccccc2[nH]1 (stereo not drawn) was read as CSC inhib -3, Jurkat NFkB inh -2, Mdm2 MdmX PPI 12, Gli-Sufu antag -16, 697 NFkB inh 22 and Beta cell apopt -10.
For Oc1c(C(Nc2nccs2)c2ccc(C(F)(F)F)cc2)ccc2cccnc12 (stereo not drawn) the results were Gli-Sufu antag 29.
N/C(=N\OC(=O)c1cccc2ccccc12)c1cccc([N+](=O)[O-])c1 was read as CSC inhib 2, Jurkat NFkB inh -18, Mdm2 MdmX PPI 76*, Gli-Sufu antag -2, 697 NFkB inh -19, Beta cell apopt -7, Mdm2 MdmX conf 58* and Full FLuc ctr 128*.
Screening Brc1ccc(/C=N/Nc2ncnc3c2cnn3Cc2ccccc2)cc1 returned Jurkat NFkB inh -11, Mdm2 MdmX PPI 95*, Gli-Sufu antag 4, 697 NFkB inh -16, Beta cell apopt 26, Mdm2 MdmX conf 48* and Full FLuc ctr 68*.
